# Assay results from publication PMC4336329 (PLoS ONE, 2015).
# Among all 310,000 compounds or so, about 14,000 (4.5%) showed an effect of 50% or more. The effect is printed as a negative number. The list comes from a sample in which strong results are over-represented; it also holds similar structures and randomly drawn compounds.
# Molecular target: human ether-à-go-go-related gene (hERG) potassium channel (human, UniProt Q12809)
# Test: primary screen, population patch clamp on CHO cells stably expressing hERG; higher = less effect of the substance
# 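Also: peak tail current of the secondary pulse compared with the same well before compound.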
# human ether-à-go-go-related gene (hERG) potassium channel, sequence (Q12809 whole entry, looked up): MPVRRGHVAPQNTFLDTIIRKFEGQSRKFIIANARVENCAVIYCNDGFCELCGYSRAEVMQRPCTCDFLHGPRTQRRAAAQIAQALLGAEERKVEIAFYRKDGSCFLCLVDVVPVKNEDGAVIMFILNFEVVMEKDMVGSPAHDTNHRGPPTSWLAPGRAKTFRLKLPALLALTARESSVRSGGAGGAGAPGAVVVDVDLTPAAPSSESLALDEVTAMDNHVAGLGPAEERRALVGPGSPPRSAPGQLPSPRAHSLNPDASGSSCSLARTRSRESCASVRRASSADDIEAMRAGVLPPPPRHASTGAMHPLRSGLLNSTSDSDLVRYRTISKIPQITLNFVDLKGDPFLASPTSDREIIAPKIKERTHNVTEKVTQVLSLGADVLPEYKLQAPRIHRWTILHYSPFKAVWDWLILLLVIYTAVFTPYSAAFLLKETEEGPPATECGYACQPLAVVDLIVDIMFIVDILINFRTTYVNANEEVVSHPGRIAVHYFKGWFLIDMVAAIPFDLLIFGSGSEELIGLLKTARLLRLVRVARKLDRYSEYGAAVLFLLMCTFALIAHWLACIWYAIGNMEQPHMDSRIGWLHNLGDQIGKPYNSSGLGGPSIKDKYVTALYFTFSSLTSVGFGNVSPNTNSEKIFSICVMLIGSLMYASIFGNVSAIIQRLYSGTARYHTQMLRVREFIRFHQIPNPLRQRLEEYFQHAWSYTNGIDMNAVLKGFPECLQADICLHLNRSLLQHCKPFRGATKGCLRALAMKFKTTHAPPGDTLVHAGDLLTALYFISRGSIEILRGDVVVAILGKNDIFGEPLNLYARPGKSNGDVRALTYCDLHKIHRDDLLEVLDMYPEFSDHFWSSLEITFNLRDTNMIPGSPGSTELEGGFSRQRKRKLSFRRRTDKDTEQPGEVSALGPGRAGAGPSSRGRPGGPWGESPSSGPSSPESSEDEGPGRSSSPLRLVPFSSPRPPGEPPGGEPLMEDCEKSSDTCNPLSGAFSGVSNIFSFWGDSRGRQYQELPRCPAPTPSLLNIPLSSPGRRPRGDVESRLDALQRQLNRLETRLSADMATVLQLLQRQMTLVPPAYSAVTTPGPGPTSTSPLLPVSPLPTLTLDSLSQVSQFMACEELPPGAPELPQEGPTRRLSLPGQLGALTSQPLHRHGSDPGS
row,Structure (SMILES),"hERG current change (%, negative = inhibition) at 10uM [%]"
1,CCOC(=O)c1c(NC(=O)CN2CCN(C)CC2)sc(C(=O)Nc2ccccc2)c1C,-58.9
2,O=c1[nH]cccc1-c1nc2cc(Cl)ccc2n1Cc1ccccc1,-12
3,CCOC(=O)c1c(N)c2cc([N+](=O)[O-])cnc2n1C,17.3
4,CCN(C(=O)c1cc2c(=O)[nH]c3ccc(C)cc3c2s1)c1cccc(C)c1,-0.235
5,CCN(Cc1ccccc1)C(=O)COC(=O)c1cc(=O)[nH]c2ccccc12,-4.27
6,COc1ccc(-c2nn(C)c(=O)c3ccccc23)cc1CNC(=O)NC1CCCCC1,-26.5
7,CCOc1ccccc1/C=N/NC(=O)Cc1csc(Nc2cccc(C(F)(F)F)c2)n1,4.05
8,NS(=O)(=O)c1ccc(NC(=O)CN2CCN(S(=O)(=O)c3ccc(F)cc3)CC2)cc1,7.15
9,COc1ccc(-c2noc(C(=O)NCc3ccccc3Cl)n2)cc1OC,0.607
10,CCOC(=O)Cc1csc(NC(=O)CSc2nnc(Cc3csc(N)n3)n2C)n1,-1.19
11,COc1ccc(N(CC(=O)N/N=C/c2ccccc2OC)S(=O)(=O)c2ccccc2)cc1,19.9
12,CCOC(=O)N1CCN(C(=O)c2ccc3c(c2)NC(=O)/C(=C/c2ccccc2)S3)CC1,-17.8
13,CN(C(=O)c1cc2c(s1)-c1ccccc1S(=O)(=O)C2)c1ccccc1F,-3.69
14,CCOC(=O)C1CCN(c2c(NCCCN3CCN(Cc4ccccc4)CC3)c(=O)c2=O)CC1,3.6
15,CCn1c(C(=O)NCCCN2CCc3ccccc3C2)cc2sccc21,-64
16,COc1ccc(C)cc1S(=O)(=O)N1CCN(C/C=C/c2ccccc2)CC1,-23.8
17,Cc1ccsc1S(=O)(=O)N1CCCC(CCC(=O)NCc2ccccc2F)C1 (stereo not shown),5.38
18,Cc1cccc(NC(=S)NCCN2CCOCC2)c1C,13.9
19,O=C(Nc1ccnn1C1CCN(C2CCC2)CC1)c1cccc(F)c1,-12.5
20,O=C1CCC(=O)N1CCC(c1ccc(F)cc1)c1ccco1 (stereo not shown),4.27
21,COc1ccc(C(=O)C2CCN(CC(=O)Nc3ccc(C)cc3)CC2)cc1,-53.4
22,COCC(C)n1c(C)cc(C(=O)CSc2cc(C)c3ccccc3n2)c1C (stereo not shown),4.64

row,Structure (SMILES),"hERG current change (%, negative = inhibition) at 10uM [%]"
1,Cc1ccc(NC(=O)c2cc(S(=O)(=O)N3CCCCC3)ccc2N2CCOCC2)cc1F,-13.9
2,O=C(c1ccc(F)cc1)N1CCN(Cc2ccccc2)CC1,0.241
3,O=C(Cc1ccccc1)N1CCN(S(=O)(=O)c2ccc([N+](=O)[O-])cc2)CC1,-64
4,Cc1ncc2c(c1OC(=O)c1ccccc1)COC(C)(C)OC2,-6.46
5,CC(C)CC[n+]1ccccc1/C=C/c1ccc(N(C)C)cc1.[I-],-71.3
6,COc1ccc(CCN2CC(C(=O)N(C)CCOc3ccccc3)CCC2=O)cc1 (stereo not shown),-57.2
7,O=C(CCN1CCN(Cc2ccccc2)CC1)Nc1cccc(Br)c1,-63
8,O=C(Nc1cccc(S(=O)(=O)N2CCCCC2)c1)c1ccc2c(=O)n3c(nc2c1)CCCCC3,-64.5
9,O=S(=O)(NC1CCCCC1Sc1ncccn1)c1ccc(Cl)cc1 (stereo not shown),-50.9
10,CSc1ccc(C2NC(=O)c3ccccc3N2)cc1 (stereo not shown),5.54
11,CC1=NNC(=O)C1CCC(=O)N/N=C\c1ccccc1[N+](=O)[O-] (stereo not shown),0.38
12,Cc1ccc(S(=O)(=O)N2CCN(CC(=O)N/N=C\c3ccc(O)c(O)c3)CC2)cc1,-8.76
13,CCC(CC)C(=O)NCCc1ccc(F)cc1,12.1
14,O=C(CCC1N=C2c3ccccc3N=C(SCc3ccc(Cl)cc3)N2C1=O)NCc1ccco1 (stereo not shown),-52
15,Cc1ccc(S(=O)(=O)N(C)CC(=O)N(CC(C)C)C2CCS(=O)(=O)C2)cc1 (stereo not shown),-2.85
16,COc1ccc(S(=O)(=O)N(C)CC(=O)NCCN2CCOCC2)cc1Cl,6.98
17,Cc1ccc(C2(c3ccccc3)NC(=O)N(CC(=O)NC3CCS(=O)(=O)C3)C2=O)cc1C (stereo not shown),-9.17
18,COc1ccc(-c2nc3cccc(C)n3c2NCc2ccco2)cc1OC,-42.2
19,O=C(CSc1nc2[nH]ncc2c(=O)n1-c1ccccc1)c1ccc2c(c1)OCCO2,-6.39
20,O=C(COC(=O)CNC(=O)c1ccc(F)cc1)Nc1cccc(S(=O)(=O)N2CCCC2)c1,-12
21,CCCNC(=S)Nc1ccc(Cl)cc1C,1.16
